ChEMBL document CHEMBL1961873, “Compounds: GSK PKIS; Assays: Nanosyn kinase panel” (2012)

What was measured:
[1] = target: T1, Serine/threonine-protein kinase D2 (Homo sapiens) (UniProt Q9BZL6); settings: at 1 µM;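 note: mean value of PRKD2 inhibition, from the GSK PKIS screening panel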
T1 sequence (whole entry): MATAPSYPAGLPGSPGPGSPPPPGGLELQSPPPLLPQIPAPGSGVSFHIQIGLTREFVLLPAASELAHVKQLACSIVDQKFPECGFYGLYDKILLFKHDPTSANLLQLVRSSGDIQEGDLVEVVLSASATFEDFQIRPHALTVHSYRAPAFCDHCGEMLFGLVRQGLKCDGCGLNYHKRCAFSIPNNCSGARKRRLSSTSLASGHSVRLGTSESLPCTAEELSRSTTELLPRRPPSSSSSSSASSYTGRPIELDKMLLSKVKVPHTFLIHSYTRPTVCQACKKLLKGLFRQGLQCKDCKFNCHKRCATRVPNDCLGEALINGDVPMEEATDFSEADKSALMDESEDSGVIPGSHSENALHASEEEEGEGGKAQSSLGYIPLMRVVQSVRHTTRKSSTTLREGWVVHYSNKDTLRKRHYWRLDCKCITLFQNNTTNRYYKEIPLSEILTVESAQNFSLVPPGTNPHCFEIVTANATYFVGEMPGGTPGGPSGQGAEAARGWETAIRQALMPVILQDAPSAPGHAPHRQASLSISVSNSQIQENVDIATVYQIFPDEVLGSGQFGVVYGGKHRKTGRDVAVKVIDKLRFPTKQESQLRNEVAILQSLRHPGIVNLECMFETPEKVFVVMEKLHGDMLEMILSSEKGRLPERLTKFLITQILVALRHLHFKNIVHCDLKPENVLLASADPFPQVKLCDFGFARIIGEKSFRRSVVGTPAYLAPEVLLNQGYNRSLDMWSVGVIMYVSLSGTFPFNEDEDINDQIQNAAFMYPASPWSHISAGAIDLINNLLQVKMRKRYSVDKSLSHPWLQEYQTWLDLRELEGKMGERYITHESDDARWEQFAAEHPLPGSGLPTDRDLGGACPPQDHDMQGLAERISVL

[2] = target: T2, Serine/threonine-protein kinase D3 (Homo sapiens) (UniProt O94806); settings: at 0.1 µM
T2 sequence (whole entry): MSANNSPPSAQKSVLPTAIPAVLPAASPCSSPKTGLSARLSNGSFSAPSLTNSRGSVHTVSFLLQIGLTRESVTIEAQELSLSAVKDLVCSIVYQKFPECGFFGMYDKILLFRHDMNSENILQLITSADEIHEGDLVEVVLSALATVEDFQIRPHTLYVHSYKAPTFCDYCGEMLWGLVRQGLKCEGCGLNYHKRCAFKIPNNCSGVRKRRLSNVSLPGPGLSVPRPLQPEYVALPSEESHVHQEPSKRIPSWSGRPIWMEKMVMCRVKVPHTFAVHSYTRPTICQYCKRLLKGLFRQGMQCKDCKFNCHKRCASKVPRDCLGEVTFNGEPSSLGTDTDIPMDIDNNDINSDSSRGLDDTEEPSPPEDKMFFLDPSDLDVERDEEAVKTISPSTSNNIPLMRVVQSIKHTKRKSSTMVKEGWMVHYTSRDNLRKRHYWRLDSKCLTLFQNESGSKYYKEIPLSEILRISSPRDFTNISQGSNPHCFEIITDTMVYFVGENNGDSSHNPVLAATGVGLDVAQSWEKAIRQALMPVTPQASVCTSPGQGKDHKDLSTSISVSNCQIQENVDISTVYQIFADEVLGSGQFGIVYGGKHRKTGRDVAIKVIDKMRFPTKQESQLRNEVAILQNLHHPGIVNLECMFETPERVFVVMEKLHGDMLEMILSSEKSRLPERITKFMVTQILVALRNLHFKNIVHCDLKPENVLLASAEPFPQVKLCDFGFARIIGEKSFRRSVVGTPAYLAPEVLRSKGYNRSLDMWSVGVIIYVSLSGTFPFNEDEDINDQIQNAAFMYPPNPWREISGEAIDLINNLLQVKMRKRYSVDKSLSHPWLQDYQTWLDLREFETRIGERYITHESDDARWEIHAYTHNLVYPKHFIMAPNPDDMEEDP

[3] = target: T2, Serine/threonine-protein kinase D3 (Homo sapiens); settings: at 1 µM
[4] = target: T3, cGMP-dependent protein kinase 1 (Homo sapiens) (UniProt Q13976); settings: at 0.1 µM
T3 sequence (whole entry): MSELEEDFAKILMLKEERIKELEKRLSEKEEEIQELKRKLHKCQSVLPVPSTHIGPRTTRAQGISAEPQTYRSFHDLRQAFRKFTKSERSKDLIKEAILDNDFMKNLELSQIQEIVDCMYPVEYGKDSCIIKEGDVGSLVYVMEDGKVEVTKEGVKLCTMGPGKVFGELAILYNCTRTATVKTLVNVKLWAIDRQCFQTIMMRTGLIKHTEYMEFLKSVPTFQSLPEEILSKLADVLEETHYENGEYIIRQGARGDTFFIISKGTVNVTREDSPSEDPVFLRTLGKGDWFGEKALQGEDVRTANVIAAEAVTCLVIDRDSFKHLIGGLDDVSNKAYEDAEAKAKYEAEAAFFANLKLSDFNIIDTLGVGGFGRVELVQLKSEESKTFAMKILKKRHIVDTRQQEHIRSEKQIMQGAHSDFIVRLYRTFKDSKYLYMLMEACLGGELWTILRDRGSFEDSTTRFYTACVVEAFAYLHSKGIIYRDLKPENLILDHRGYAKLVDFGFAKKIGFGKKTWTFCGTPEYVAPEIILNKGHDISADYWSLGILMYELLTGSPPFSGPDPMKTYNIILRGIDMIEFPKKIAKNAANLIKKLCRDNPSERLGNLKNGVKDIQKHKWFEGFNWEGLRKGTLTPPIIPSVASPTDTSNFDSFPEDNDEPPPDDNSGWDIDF

[5] = target: T3, cGMP-dependent protein kinase 1 (Homo sapiens); settings: at 1 µM
[6] = target: T4, cGMP-dependent protein kinase 2 (Homo sapiens) (UniProt Q13237); settings: at 0.1 µM
T4 sequence (whole entry): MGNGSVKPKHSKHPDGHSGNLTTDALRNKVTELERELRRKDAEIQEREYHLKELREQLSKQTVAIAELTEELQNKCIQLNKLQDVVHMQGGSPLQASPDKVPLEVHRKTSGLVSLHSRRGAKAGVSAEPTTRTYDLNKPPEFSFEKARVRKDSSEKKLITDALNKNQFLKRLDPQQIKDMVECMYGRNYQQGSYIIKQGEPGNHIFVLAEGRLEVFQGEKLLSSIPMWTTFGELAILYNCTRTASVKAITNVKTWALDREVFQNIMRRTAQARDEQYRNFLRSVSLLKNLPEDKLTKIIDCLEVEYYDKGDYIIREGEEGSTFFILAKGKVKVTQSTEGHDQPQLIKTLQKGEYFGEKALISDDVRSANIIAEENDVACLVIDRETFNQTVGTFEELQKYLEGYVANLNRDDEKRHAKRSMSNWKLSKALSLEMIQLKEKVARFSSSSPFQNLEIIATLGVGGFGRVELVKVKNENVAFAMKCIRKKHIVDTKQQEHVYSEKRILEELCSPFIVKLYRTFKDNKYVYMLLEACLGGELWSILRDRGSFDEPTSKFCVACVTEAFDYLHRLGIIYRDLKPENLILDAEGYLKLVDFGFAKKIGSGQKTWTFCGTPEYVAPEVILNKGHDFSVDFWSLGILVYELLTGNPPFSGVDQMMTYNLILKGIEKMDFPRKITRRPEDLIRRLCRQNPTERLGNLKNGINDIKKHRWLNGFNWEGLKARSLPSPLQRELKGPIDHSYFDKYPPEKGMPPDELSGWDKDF

[7] = target: T4, cGMP-dependent protein kinase 2 (Homo sapiens); settings: at 1 µM
[8] = target: T5, cAMP-dependent protein kinase catalytic subunit PRKX (Homo sapiens) (UniProt P51817); settings: at 0.1 µM
T5 sequence (whole entry): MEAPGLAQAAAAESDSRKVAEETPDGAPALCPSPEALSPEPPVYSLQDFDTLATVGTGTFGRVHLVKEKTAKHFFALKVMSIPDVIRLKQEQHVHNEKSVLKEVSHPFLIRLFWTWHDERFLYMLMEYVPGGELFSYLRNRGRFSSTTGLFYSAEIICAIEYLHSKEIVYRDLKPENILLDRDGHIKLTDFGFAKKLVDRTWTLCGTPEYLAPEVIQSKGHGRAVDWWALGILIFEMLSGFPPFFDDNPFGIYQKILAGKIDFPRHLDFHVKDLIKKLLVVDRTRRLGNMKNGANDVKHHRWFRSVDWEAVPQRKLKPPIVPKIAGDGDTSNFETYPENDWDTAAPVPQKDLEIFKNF

[9] = target: T5, cAMP-dependent protein kinase catalytic subunit PRKX (Homo sapiens); settings: at 1 µM
[10] = target: Rho-associated protein kinase 1 (Homo sapiens) (UniProt Q13464); settings: at 0.1 µM
[11] = target: Rho-associated protein kinase 1 (Homo sapiens) (UniProt Q13464); settings: at 1 µM
[12] = target: Rho-associated protein kinase 2 (Homo sapiens) (UniProt O75116); settings: at 0.1 µM
[13] = target: Rho-associated protein kinase 2 (Homo sapiens) (UniProt O75116); settings: at 1 µM
[14] = target: Ribosomal protein S6 kinase alpha-1 (Homo sapiens) (UniProt Q15418); settings: at 0.1 µM
[15] = target: Ribosomal protein S6 kinase alpha-1 (Homo sapiens) (UniProt Q15418); settings: at 1 µM
[16] = target: Ribosomal protein S6 kinase alpha-3 (Homo sapiens) (UniProt P51812); settings: at 0.1 µM
[17] = target: Ribosomal protein S6 kinase alpha-3 (Homo sapiens) (UniProt P51812); settings: at 1 µM
[18] = target: Ribosomal protein S6 kinase alpha-2 (Homo sapiens) (UniProt Q15349); settings: at 0.1 µM
[19] = target: Ribosomal protein S6 kinase alpha-2 (Homo sapiens) (UniProt Q15349); settings: at 1 µM
[20] = target: Ribosomal protein S6 kinase alpha-6 (Homo sapiens) (UniProt Q9UK32); settings: at 0.1 µM;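 note: reported value is the mean inhibition of RSK4, from the GSK PKIS kinase inhibitor screen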
Chain of Ribosomal protein S6 kinase alpha-6 (Homo sapiens) (Q9UK32 whole entry): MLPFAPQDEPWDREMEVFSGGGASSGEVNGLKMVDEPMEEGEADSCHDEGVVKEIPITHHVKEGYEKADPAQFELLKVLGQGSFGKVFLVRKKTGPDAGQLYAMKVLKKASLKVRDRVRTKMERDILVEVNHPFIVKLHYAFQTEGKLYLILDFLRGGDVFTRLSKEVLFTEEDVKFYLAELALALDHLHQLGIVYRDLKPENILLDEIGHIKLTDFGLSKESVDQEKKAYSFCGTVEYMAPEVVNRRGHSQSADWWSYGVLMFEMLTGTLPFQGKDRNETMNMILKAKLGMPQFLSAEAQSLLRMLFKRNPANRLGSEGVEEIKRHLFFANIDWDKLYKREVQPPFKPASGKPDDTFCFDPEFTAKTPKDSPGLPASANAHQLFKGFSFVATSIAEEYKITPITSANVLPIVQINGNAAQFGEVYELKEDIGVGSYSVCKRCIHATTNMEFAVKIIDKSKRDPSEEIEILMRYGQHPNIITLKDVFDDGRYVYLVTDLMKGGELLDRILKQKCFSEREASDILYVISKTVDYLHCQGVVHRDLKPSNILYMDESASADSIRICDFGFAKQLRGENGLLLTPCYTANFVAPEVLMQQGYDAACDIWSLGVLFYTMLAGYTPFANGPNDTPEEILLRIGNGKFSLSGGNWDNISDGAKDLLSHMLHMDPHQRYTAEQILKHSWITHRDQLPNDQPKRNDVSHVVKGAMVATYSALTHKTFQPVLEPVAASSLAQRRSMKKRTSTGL

Chain of Rho-associated protein kinase 2 (Homo sapiens) (O75116 whole entry, looked up): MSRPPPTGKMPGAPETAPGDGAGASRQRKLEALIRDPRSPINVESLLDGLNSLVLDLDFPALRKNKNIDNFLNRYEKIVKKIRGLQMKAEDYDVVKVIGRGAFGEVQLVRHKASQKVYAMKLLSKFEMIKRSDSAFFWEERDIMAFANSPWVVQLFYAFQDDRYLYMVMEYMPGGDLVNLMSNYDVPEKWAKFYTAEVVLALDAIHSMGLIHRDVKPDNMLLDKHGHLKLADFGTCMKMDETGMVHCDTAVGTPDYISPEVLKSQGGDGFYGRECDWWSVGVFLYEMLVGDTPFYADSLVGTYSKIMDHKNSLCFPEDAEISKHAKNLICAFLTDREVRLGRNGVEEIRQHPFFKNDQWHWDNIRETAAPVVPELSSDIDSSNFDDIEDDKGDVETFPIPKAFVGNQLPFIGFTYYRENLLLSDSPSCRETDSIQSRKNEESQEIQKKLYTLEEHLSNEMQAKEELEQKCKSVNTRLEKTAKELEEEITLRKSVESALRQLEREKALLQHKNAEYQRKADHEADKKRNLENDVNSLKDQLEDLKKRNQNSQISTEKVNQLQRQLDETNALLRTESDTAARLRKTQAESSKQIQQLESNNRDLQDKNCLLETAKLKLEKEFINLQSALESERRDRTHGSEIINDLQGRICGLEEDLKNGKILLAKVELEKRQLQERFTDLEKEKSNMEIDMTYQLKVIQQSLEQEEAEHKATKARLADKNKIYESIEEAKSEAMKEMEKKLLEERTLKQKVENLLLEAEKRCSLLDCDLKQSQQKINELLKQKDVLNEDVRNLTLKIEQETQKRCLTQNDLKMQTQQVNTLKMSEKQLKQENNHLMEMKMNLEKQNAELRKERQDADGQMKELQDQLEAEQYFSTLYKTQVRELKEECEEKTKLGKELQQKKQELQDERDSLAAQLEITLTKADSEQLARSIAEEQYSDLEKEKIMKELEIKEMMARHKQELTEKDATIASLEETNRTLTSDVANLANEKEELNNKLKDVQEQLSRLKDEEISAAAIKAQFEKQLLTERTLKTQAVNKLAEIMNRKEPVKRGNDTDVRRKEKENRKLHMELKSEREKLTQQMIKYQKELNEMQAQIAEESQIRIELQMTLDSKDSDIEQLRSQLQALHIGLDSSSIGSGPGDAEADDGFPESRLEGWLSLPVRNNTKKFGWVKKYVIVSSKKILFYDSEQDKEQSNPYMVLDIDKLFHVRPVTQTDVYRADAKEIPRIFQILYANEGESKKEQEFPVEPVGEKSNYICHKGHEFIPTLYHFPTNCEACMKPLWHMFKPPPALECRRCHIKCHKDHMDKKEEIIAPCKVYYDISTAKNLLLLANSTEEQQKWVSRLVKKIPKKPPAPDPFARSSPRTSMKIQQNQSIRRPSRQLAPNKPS
Chain of Ribosomal protein S6 kinase alpha-3 (Homo sapiens) (P51812 whole entry): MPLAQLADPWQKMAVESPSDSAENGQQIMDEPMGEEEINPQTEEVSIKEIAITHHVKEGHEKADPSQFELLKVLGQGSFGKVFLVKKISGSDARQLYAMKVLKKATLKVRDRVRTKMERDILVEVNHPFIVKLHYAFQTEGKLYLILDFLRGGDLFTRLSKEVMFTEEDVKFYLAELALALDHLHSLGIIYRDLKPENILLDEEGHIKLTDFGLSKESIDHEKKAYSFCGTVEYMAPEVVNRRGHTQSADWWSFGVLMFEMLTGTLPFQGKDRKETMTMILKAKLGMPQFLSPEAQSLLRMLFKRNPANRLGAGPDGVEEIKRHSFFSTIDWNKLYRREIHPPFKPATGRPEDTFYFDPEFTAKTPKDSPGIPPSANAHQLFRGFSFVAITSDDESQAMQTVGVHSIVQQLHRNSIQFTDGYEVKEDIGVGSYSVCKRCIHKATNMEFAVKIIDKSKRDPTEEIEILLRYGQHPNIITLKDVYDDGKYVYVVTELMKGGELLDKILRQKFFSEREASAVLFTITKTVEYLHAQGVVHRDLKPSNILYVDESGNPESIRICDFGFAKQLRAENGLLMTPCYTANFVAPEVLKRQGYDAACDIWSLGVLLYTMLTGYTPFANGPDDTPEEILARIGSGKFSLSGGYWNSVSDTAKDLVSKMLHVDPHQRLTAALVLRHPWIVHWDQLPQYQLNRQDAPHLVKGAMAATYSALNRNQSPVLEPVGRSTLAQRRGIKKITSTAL
Chain of Ribosomal protein S6 kinase alpha-2 (Homo sapiens) (Q15349 whole entry): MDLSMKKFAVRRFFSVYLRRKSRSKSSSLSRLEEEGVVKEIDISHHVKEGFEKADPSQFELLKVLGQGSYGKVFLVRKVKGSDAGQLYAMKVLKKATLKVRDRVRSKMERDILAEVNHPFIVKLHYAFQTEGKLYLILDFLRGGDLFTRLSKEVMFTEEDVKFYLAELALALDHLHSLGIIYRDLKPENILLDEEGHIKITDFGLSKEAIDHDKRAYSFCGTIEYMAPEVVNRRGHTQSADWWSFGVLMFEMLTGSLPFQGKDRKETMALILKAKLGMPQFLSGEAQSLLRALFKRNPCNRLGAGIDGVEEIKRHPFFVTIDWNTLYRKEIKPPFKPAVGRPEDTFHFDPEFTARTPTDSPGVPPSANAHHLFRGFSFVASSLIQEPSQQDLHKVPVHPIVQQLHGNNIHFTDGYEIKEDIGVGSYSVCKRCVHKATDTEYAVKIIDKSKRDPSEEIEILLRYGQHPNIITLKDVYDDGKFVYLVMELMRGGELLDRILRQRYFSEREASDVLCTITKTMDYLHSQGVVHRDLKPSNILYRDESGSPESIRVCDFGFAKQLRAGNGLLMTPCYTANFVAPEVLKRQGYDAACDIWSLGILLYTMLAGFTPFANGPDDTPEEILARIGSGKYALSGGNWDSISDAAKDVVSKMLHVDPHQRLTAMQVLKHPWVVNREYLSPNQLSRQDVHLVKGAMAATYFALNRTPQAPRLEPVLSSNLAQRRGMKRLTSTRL
Chain of Rho-associated protein kinase 1 (Homo sapiens) (Q13464 2-1354 limits assumed): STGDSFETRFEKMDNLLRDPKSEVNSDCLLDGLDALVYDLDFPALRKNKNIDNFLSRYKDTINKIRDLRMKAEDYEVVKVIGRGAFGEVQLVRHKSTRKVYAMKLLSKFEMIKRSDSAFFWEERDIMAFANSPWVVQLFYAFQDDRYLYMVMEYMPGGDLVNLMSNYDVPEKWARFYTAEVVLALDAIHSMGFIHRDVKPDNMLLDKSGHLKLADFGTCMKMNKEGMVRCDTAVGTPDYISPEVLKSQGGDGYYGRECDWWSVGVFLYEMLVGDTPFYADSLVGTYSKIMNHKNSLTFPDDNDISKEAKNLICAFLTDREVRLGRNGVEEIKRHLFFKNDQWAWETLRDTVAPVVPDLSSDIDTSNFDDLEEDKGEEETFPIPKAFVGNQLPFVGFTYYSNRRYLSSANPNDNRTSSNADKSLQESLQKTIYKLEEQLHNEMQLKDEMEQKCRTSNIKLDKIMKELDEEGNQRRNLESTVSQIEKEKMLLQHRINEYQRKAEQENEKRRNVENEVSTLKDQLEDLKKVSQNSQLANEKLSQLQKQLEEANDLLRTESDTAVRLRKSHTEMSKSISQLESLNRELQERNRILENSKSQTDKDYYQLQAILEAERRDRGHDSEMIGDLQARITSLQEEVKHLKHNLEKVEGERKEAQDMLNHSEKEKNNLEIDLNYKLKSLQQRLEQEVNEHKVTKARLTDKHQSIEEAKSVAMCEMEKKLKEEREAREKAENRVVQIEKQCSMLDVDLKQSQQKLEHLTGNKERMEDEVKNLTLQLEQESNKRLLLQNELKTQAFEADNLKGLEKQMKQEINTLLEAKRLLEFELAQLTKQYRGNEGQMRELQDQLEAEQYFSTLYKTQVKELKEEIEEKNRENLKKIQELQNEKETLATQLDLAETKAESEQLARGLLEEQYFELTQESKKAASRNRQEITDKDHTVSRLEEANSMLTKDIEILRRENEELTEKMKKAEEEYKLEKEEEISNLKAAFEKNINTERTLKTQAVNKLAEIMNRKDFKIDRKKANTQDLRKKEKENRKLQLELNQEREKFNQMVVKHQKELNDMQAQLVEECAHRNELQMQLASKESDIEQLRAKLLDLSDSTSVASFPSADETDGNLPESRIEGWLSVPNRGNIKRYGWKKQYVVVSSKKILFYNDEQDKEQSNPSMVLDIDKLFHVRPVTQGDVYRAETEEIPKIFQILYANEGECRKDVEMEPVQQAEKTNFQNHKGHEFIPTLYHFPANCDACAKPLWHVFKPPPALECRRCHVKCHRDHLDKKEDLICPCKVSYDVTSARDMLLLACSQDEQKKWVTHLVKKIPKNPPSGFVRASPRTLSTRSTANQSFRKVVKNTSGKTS

SMILES | inhibition [1] [%] | inhibition [2] [%] | inhibition [3] [%] | inhibition [4] [%] | inhibition [5] [%] | inhibition [6] [%] | inhibition [7] [%] | inhibition [8] [%] | inhibition [9] [%] | inhibition [10] [%] | inhibition [11] [%] | inhibition [12] [%] | inhibition [13] [%] | inhibition [14] [%] | inhibition [15] [%] | inhibition [16] [%] | inhibition [17] [%] | inhibition [18] [%] | inhibition [19] [%] | inhibition [20] [%]
Cc1ccc2c(-c3ccnc(Nc4ccc5c(c4)OCCO5)n3)c(-c3ccc(C(F)(F)F)cc3)nn2n1 | 2.37 | 1.2 | 2.26 | 3.03 | 3.63 | 2.95 | 2.42 | 6.47 | 6.18 | 0.76 | 1.22 | 0.44 | 1.89 | 0.91 | 0.79 | 1.19 | 1.86 | 1.06 | 1.53 | -0.18
c1ccc(Cc2nc3ccc(Nc4ncnc5ccccc45)cc3[nH]2)cc1 | 4.57 | 3.17 | 5.52 | 1.14 | 4.46 | 1.61 | 6.41 | 0.98 | 1.89 | 0.25 | 1.95 | 2.34 | 4.82 | 2.52 | 4.1 | 0.88 | 2.69 | 1.07 | 3.24 | 0.96
NC(=O)c1cccc(Nc2nccc(Nc3cccc(F)c3)n2)c1 | 0.2 | 0.7 | 1.01 | 0.12 | -0.32 | 0.77 | 0.47 | 1.19 | 0.35 | 0.28 | 0.46 | 0.51 | 1.52 | -1.2 | 1.35 | 0.35 | 1.16 | 1.27 | 1.94 | 1.27
